The results in this text go back to paper PMC11006913.

What all share (assay): PBM; 200 nM protein, PBS
Conditions in all cases: dsDNA, one strand shown

The target in assay [1] is HOXB9 (Homo sapiens, UniProt P17482 171-250, T197M).
Assay [2] deals with HOXB9 (Homo sapiens, UniProt P17482 171-250).
Assay [3] addresses PROP1 (Homo sapiens, UniProt O75360 56-141).
In assay [4] the target is PROP1 (Homo sapiens, UniProt O75360 56-141, R99H).
Assay [5] addresses PROP1 (Homo sapiens, UniProt O75360 56-141, F88S).
In assay [6] the target is HESX1 (Homo sapiens, UniProt Q9UBX0 95-180, R165K).
The target of assay [7] is HESX1 (Homo sapiens, UniProt Q9UBX0 95-180).
Assay [8] deals with HESX1 (Homo sapiens, UniProt Q9UBX0 95-180, F115L).
Assay [9] concerns the target SHOX (Homo sapiens, UniProt O15266 103-189).
In assay [10] the target is SHOX (Homo sapiens, UniProt O15266 103-189, R173C).
For assay [11], the target named is HOXB6 (Homo sapiens, UniProt P17509 132-218, K202E).
Assay [12] concerns the target HOXA2 (Homo sapiens, UniProt O43364 129-215, R185T).
The target of assay [13] is MSX2 (Homo sapiens, UniProt P35548 130-214, R199I).
In assay [14] the target is HOXA2 (Homo sapiens, UniProt O43364 129-215, R185K).
Assay [15] concerns the target MSX2 (Homo sapiens, UniProt P35548 130-214).
Assay [16] has as its target MSX2 (Homo sapiens, UniProt P35548 130-214, F161Y).
Assay [17] has as its target HOXA2 (Homo sapiens, UniProt O43364 129-215, Y150S).
In assay [18] the target is HOXA2 (Homo sapiens, UniProt O43364 129-215).
The target in another assay is VAX1 (Homo sapiens, UniProt Q5SQQ9 86-172, K157R).
Assay [19] deals with HOXB6 (Homo sapiens, UniProt P17509 132-218).
Chain of HOXB6 (Homo sapiens, UniProt P17509 132-218) (P17509 132-218): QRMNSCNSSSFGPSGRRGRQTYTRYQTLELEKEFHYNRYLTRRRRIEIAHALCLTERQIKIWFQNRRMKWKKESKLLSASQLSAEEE

Chain of HOXB9 (Homo sapiens, UniProt P17482 171-250) (P17482 171-250): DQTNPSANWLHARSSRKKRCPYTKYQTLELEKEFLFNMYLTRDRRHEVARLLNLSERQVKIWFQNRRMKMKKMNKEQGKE
Chain of PROP1 (Homo sapiens, UniProt O75360 56-141, F88S) (O75360 56-141 F88S): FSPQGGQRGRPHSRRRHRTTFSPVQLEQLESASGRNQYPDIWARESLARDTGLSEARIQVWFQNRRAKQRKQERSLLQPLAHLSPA
Chain of SHOX (Homo sapiens, UniProt O15266 103-189) (O15266 103-189): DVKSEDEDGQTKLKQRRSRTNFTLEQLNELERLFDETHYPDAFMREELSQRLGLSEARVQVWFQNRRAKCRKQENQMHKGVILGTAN
Chain of PROP1 (Homo sapiens, UniProt O75360 56-141, R99H) (O75360 56-141 R99H): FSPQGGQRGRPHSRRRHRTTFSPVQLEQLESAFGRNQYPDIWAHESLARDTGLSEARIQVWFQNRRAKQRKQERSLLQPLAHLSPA
Chain of VAX1 (Q5SQQ9 86-172 K157R): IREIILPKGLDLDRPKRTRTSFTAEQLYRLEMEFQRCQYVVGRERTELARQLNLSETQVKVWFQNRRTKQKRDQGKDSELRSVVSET
Chain of HOXB6 (Homo sapiens, UniProt P17509 132-218, K202E) (P17509 132-218 K202E): as the sequence (P17509 132-218) above, with K71E counted along it
Chain of PROP1 (Homo sapiens, UniProt O75360 56-141) (O75360 56-141): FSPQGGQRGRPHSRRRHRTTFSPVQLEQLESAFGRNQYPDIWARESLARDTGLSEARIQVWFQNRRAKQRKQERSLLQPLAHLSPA
Chain of SHOX (Homo sapiens, UniProt O15266 103-189, R173C) (O15266 103-189 R173C): as the sequence (O15266 103-189) above, with R71C counted along it
Chain of HOXA2 (Homo sapiens, UniProt O43364 129-215, R185T) (O43364 129-215 R185T): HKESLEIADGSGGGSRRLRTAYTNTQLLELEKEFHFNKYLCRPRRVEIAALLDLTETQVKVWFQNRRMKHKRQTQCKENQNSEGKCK
Chain of HOXB9 (Homo sapiens, UniProt P17482 171-250, T197M) (P17482 171-250 T197M): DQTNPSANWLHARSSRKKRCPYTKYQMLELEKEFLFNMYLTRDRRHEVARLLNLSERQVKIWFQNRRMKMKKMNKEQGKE
Chain of MSX2 (Homo sapiens, UniProt P35548 130-214, R199I) (P35548 130-214 R199I): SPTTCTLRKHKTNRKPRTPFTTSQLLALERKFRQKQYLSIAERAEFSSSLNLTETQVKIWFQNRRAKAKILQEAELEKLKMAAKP
Chain of HESX1 (Homo sapiens, UniProt Q9UBX0 95-180, F115L) (Q9UBX0 95-180 F115L): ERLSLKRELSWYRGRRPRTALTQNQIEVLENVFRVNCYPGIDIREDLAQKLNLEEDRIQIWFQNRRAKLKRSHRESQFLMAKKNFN
Chain of MSX2 (Homo sapiens, UniProt P35548 130-214) (P35548 130-214): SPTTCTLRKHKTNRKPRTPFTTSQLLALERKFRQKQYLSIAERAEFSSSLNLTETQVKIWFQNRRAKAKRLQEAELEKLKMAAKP
Chain of HESX1 (Homo sapiens, UniProt Q9UBX0 95-180, R165K) (Q9UBX0 95-180 R165K): as the sequence (Q9UBX0 95-180 F115L) above, with L21F, R71K counted along it
Chain of HOXA2 (Homo sapiens, UniProt O43364 129-215, Y150S) (O43364 129-215 Y150S): as the sequence (O43364 129-215 R185T) above, with Y22S, T57R counted along it
Chain of HOXA2 (Homo sapiens, UniProt O43364 129-215) (O43364 129-215): as the sequence (O43364 129-215 R185T) above, with T57R counted along it
Chain of MSX2 (Homo sapiens, UniProt P35548 130-214, F161Y) (P35548 130-214 F161Y): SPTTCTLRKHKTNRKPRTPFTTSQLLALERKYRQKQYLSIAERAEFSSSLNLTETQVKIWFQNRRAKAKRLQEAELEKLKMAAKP
Chain of HOXA2 (Homo sapiens, UniProt O43364 129-215, R185K) (O43364 129-215 R185K): as the sequence (O43364 129-215 R185T) above, with T57K counted along it
Chain of HESX1 (Homo sapiens, UniProt Q9UBX0 95-180) (Q9UBX0 95-180): as the sequence (Q9UBX0 95-180 F115L) above, with L21F counted along it

As to CGCCCGAG, the binding signal is 8.29 upbm affinity estimate (log intensity, higher = more binding, comparable within an allelic series) with HOXB9 [1]; 8.15 upbm affinity estimate (log intensity, higher = more binding, comparable within an allelic series) with HOXB9 [2]; 6.84 upbm affinity estimate (log intensity, higher = more binding, comparable within an allelic series) in the assay with PROP1 [3]; 6.77 upbm affinity estimate (log intensity, higher = more binding, comparable within an allelic series) with PROP1 [4]; 6.6 upbm affinity estimate (log intensity, higher = more binding, comparable within an allelic series) with PROP1 [5].
Turning to CCGCGTCG, the binding signal is 6.63 upbm affinity estimate (log intensity, higher = more binding, comparable within an allelic series) with HESX1 [6]; 6.33 upbm affinity estimate (log intensity, higher = more binding, comparable within an allelic series) in the assay with HESX1 [7]; 6.48 upbm affinity estimate (log intensity, higher = more binding, comparable within an allelic series) with HESX1 [8].
As to CCCGGCGG, the binding signal was 6.68 upbm affinity estimate (log intensity, higher = more binding, comparable within an allelic series) with PROP1 [3]; 6.68 upbm affinity estimate (log intensity, higher = more binding, comparable within an allelic series) in the assay with PROP1 [4]; 6.39 upbm affinity estimate (log intensity, higher = more binding, comparable within an allelic series) with PROP1 [5].
As to ACCCGGGC, the binding signal with SHOX [9] is 7.11 upbm affinity estimate (log intensity, higher = more binding, comparable within an allelic series); in the assay with SHOX [10] it was 7.15 upbm affinity estimate (log intensity, higher = more binding, comparable within an allelic series).
With CTACTTAA, the binding signal in the assay with PROP1 [3] was 8.53 upbm affinity estimate (log intensity, higher = more binding, comparable within an allelic series); with PROP1 [4], 8.11 upbm affinity estimate (log intensity, higher = more binding, comparable within an allelic series); in the assay with PROP1 [5], 7.26 upbm affinity estimate (log intensity, higher = more binding, comparable within an allelic series).
Turning to CGGGCTCC, the binding signal with HOXB9 [1] was 8.02 upbm affinity estimate (log intensity, higher = more binding, comparable within an allelic series); in the assay with HOXB6 [11], 8.71 upbm affinity estimate (log intensity, higher = more binding, comparable within an allelic series); with HOXA2 [12], 6.41 upbm affinity estimate (log intensity, higher = more binding, comparable within an allelic series); with HOXB9 [2] it was 7.77 upbm affinity estimate (log intensity, higher = more binding, comparable within an allelic series); with MSX2 [13], 9.06 upbm affinity estimate (log intensity, higher = more binding, comparable within an allelic series); in the assay with HOXA2 [14] it was 9.88 upbm affinity estimate (log intensity, higher = more binding, comparable within an allelic series). Also, the binding signal was 8.79 upbm affinity estimate (log intensity, higher = more binding, comparable within an allelic series) with MSX2 [15]; 8.87 upbm affinity estimate (log intensity, higher = more binding, comparable within an allelic series) in the assay with MSX2 [16]; 10.2 upbm affinity estimate (log intensity, higher = more binding, comparable within an allelic series) in the assay with HOXA2 [17]; 6.39 upbm affinity estimate (log intensity, higher = more binding, comparable within an allelic series) with HOXA2 [18]; 6.27 upbm affinity estimate (log intensity, higher = more binding, comparable within an allelic series) in the assay with VAX1; 8.31 upbm affinity estimate (log intensity, higher = more binding, comparable within an allelic series) with HOXB6 [19].
Regarding ACGGCTGG, the binding signal in the assay with PROP1 [3] was 6.59 upbm affinity estimate (log intensity, higher = more binding, comparable within an allelic series); with PROP1 [4], 6.78 upbm affinity estimate (log intensity, higher = more binding, comparable within an allelic series); with PROP1 [5], 6.67 upbm affinity estimate (log intensity, higher = more binding, comparable within an allelic series).
On to ACGGCGGC, for which the binding signal with HOXB6 [11] was 8.91 upbm affinity estimate (log intensity, higher = more binding, comparable within an allelic series); in the assay with VAX1 it was 7.25 upbm affinity estimate (log intensity, higher = more binding, comparable within an allelic series); with HOXB6 [19], 9.12 upbm affinity estimate (log intensity, higher = more binding, comparable within an allelic series).
Regarding CGGACCCG, the binding signal is 8.97 upbm affinity estimate (log intensity, higher = more binding, comparable within an allelic series) with HOXB6 [11] and 9 upbm affinity estimate (log intensity, higher = more binding, comparable within an allelic series) in the assay with HOXB6 [19].
For ACGCGCAG, the binding signal is 7.05 upbm affinity estimate (log intensity, higher = more binding, comparable within an allelic series) with SHOX [9] and 7.17 upbm affinity estimate (log intensity, higher = more binding, comparable within an allelic series) with SHOX [10].
For the sequence CGGTCCAA, the binding signal is 7.28 upbm affinity estimate (log intensity, higher = more binding, comparable within an allelic series) with SHOX [9] and 7.18 upbm affinity estimate (log intensity, higher = more binding, comparable within an allelic series) with SHOX [10].
Consider AATTAGCT, for which the binding signal in the assay with HESX1 [6] is 11.6 upbm affinity estimate (log intensity, higher = more binding, comparable within an allelic series); with SHOX [9] it was 11.7 upbm affinity estimate (log intensity, higher = more binding, comparable within an allelic series); with HESX1 [7] it was 11.6 upbm affinity estimate (log intensity, higher = more binding, comparable within an allelic series); in the assay with MSX2 [13], 12.3 upbm affinity estimate (log intensity, higher = more binding, comparable within an allelic series); with SHOX [10], 9.43 upbm affinity estimate (log intensity, higher = more binding, comparable within an allelic series); with MSX2 [15], 13.3 upbm affinity estimate (log intensity, higher = more binding, comparable within an allelic series). Moreover, the binding signal in the assay with PROP1 [3] was 11 upbm affinity estimate (log intensity, higher = more binding, comparable within an allelic series); with PROP1 [4], 10.9 upbm affinity estimate (log intensity, higher = more binding, comparable within an allelic series); with PROP1 [5] it was 7.6 upbm affinity estimate (log intensity, higher = more binding, comparable within an allelic series); in the assay with MSX2 [16], 12.9 upbm affinity estimate (log intensity, higher = more binding, comparable within an allelic series); with HESX1 [8], 7.79 upbm affinity estimate (log intensity, higher = more binding, comparable within an allelic series); in the assay with VAX1 it was 12.4 upbm affinity estimate (log intensity, higher = more binding, comparable within an allelic series).
Turning to GCCACTTA, the binding signal in the assay with HOXB9 [2] was 10.1 upbm affinity estimate (log intensity, higher = more binding, comparable within an allelic series).
On to CCGGAGCC, for which the binding signal is 8.96 upbm affinity estimate (log intensity, higher = more binding, comparable within an allelic series) with HOXB6 [11] and 8.93 upbm affinity estimate (log intensity, higher = more binding, comparable within an allelic series) with HOXB6 [19].
Take CCAGGCCG: the binding signal is 7.21 upbm affinity estimate (log intensity, higher = more binding, comparable within an allelic series) in the assay with HOXA2 [12]; 10.2 upbm affinity estimate (log intensity, higher = more binding, comparable within an allelic series) in the assay with HOXA2 [14]; 10.3 upbm affinity estimate (log intensity, higher = more binding, comparable within an allelic series) with HOXA2 [17]; 7.17 upbm affinity estimate (log intensity, higher = more binding, comparable within an allelic series) in the assay with HOXA2 [18].
For ACCAGCTG, the binding signal with SHOX [9] was 7.08 upbm affinity estimate (log intensity, higher = more binding, comparable within an allelic series); in the assay with SHOX [10], 7.03 upbm affinity estimate (log intensity, higher = more binding, comparable within an allelic series).
